Measurements: PubChem BioAssay AID1159580 (chemical genetic matrix, 2015)
In all, about 5,500 compounds went through this assay and about 2,000 (36%) were called active. Another 18% or so got no clear call; they are omitted. Cut-off read from the data, not from the text of the source: active = normalized growth mostly below about 0.91 (no sharp cut-off); inconclusive = no clear call, values can overlap the other calls; inactive = mostly above about 0.92. This is one part of the list.

Assay: chemical genetic growth profiling, strain panel (AID 1159580);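 note: tested at 20 µM; growth read once vehicle control cultures reached saturation at 30 °C; 1 = growth at the plate median or of vehicle wells; lower values mean less growth of the strain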
Settings: S. cerevisiae deletion strains, growth OD

Measured: normalized growth

COP(=S)(OC)Oc1ccc(Sc2ccc(OP(=S)(OC)OC)cc2)cc1
inactive: locus YAL021C, strain ccr4, stronger effect = lower value 1 | locus YAL026C, strain drs2, stronger effect = lower value 1 | locus YAL030W, strain snc1, stronger effect = lower value 0.999 | locus YBL061C, strain skt5, stronger effect = lower value 1.01 | locus YBR009C, strain hhf1, stronger effect = lower value 1.01 | locus YBR023C, strain chs3, stronger effect = lower value 1.01 | locus YBR171W, strain sec66, stronger effect = lower value 0.992 | locus YBR231C, strain swc5, stronger effect = lower value 1 | locus YBR279W, strain paf1, stronger effect = lower value 1.01 | locus YCL011C, strain gbp2, stronger effect = lower value 1 | locus YCL016C, strain dcc1, stronger effect = lower value 1.01 | locus YCL061C, strain MRC1, stronger effect = lower value 1.01 | locus YCL069W, strain vba3, stronger effect = lower value 1.01 | locus YCR088W, strain abp1, stronger effect = lower value 0.994 | locus YDL005C, strain med2, stronger effect = lower value 0.998 | locus YDL040C, strain nat1, stronger effect = lower value 1 | locus YDR001C, strain nth1, stronger effect = lower value 1.01 | locus YDR069C, strain doa4, stronger effect = lower value 1.02 | locus YDR137W, strain rgp1, stronger effect = lower value 1.02 | locus YDR159W, strain sac3, stronger effect = lower value 0.994 | locus YDR195W, strain ref2 0.976 | locus YDR297W, strain sur2, stronger effect = lower value 1 | locus YDR334W, strain swr1, stronger effect = lower value 1.01 | locus YDR335W, strain msn5, stronger effect = lower value 1.01 | locus YDR392W, strain spt3, stronger effect = lower value 0.993 | locus YEL003W, strain gim4, stronger effect = lower value 1.01 | locus YEL037C, strain rad23, stronger effect = lower value 1 | locus YEL061C, strain CIN8 (second series), stronger effect = lower value 1 | locus YER015W, strain faa2, stronger effect = lower value 1 | locus YER016W, strain bim1, stronger effect = lower value 1 | locus YER111C, strain swi4, stronger effect = lower value 1 | locus YER155C, strain BEM2 (second series), stronger effect = lower value 1 | locus YFR010W, strain ubp6, stronger effect = lower value 1.01 | locus YGL167C, strain pmr1, stronger effect = lower value 0.998 | locus YGL173C, strain kem1, stronger effect = lower value 1 | locus YGL227W, strain vid30, stronger effect = lower value 1 | locus YGL240W, strain doc1, stronger effect = lower value 0.999 | locus YGL253W, strain hxk2, stronger effect = lower value 1 | locus YHR013C, strain ard1, stronger effect = lower value 0.986 | locus YHR027C, strain rpn1, stronger effect = lower value 1.01 | locus YHR030C, strain SLT2, stronger effect = lower value 0.973 | locus YHR079C, strain IRE1, stronger effect = lower value 1.01 | locus YHR142W, strain chs7, stronger effect = lower value 1.01 | locus YJL092W, strain hpr5, stronger effect = lower value 1 | locus YJL095W, strain BCK1 (second series), stronger effect = lower value 1 | locus YJL095W, strain BCK1, stronger effect = lower value 0.999 | locus YJL115W, strain asf1, stronger effect = lower value 1 | locus YJL129C, strain trk1, stronger effect = lower value 1.02 | locus YJL154C, strain vps35, stronger effect = lower value 1.01 | locus YJL164C, strain tpk1, stronger effect = lower value 1.02 | locus YJL166W, strain qcr8, stronger effect = lower value 1.01 | locus YJL187C, strain SWE1, stronger effect = lower value 1.01 | locus YJR066W, strain TOR1, stronger effect = lower value 0.946 | locus YKL160W, strain elf1, stronger effect = lower value 1 | locus YKR026C, strain gcn3, stronger effect = lower value 1 | locus YKR091W, strain srl3, stronger effect = lower value 0.997 | locus YLL001W, strain dnm1, stronger effect = lower value 1 | locus YLL026W, stronger effect = lower value 0.995 | locus YLL041C, strain sdh2, stronger effect = lower value 1 | locus YLR027C, strain aat2, stronger effect = lower value 1 | locus YLR113W, strain HOG1, stronger effect = lower value 0.977 | locus YLR221C, strain rsa3, stronger effect = lower value 1 | locus YLR258W, strain gsy2, stronger effect = lower value 1 | locus YLR262C, strain YPT6 (second series), stronger effect = lower value 1.04 | locus YLR320W, strain mms22, stronger effect = lower value 0.993 | locus YLR342W, strain FKS1, stronger effect = lower value 1.01 | locus YLR357W, strain rsc2, stronger effect = lower value 1.01 | locus YLR370C, strain arc18, stronger effect = lower value 1.01 | locus YLR384C, strain iki3, stronger effect = lower value 1 | locus YML120C, strain ndi1, stronger effect = lower value 1.01 | locus YMR058W, strain fet3, stronger effect = lower value 1.04 | locus YMR125W, strain sto1, stronger effect = lower value 1 | locus YMR129W, stronger effect = lower value 1.01 | locus YMR205C, strain PFK2, stronger effect = lower value 0.992 | locus YMR231W, strain pep5, stronger effect = lower value 1 | locus YNL071W, strain lat1, stronger effect = lower value 1.01 | locus YNL183C, strain NPR1, stronger effect = lower value 0.945 | locus YNL209W, strain ssb2, stronger effect = lower value 1.01 | locus YNL248C, strain rpa49, stronger effect = lower value 1 | locus YNL322C, strain KRE1 (second series), stronger effect = lower value 1 | locus YNR049C, strain mso1, stronger effect = lower value 1.01 | locus YOR001W, strain rrp6, stronger effect = lower value 1 | locus YOR070C, strain gyp1, stronger effect = lower value 1.01 | locus YOR080W, strain dia2, stronger effect = lower value 1 | locus YOR083W, strain WHI5, stronger effect = lower value 1.01 | locus YOR106W, strain vam3, stronger effect = lower value 0.999 | locus YOR231W, strain MKK1, stronger effect = lower value 0.984 | locus YOR265W, strain rbl2, stronger effect = lower value 1.02 | locus YOR270C, strain vph1, stronger effect = lower value 1.03 | locus YOR290C, strain snf2, stronger effect = lower value 1 | locus YPL051W, strain arl3, stronger effect = lower value 1.01 | locus YPL078C, strain atp4, stronger effect = lower value 1.01 | locus YPL106C, strain sse1, stronger effect = lower value 1.03 | locus YPL240C, strain hsp82, stronger effect = lower value 1 | locus YPL256C, strain CLN2, stronger effect = lower value 1.03
